Peg3 promoter – Peg3 promoter-driven luciferase inhibitors, primary screen, cell-based, HeLa, luciferase luminescence; HeLa PEG-Prom luciferase reporter, overnight; inhibition, % at 20 µM; 360,000 compounds, 1.7% hits; AID 588405, 2011;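 active = inhibition of at least 50% at 20 µM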
CF NFkB block – inhibitors of PAF-induced NF-kB signaling, primary screen, cell-based, GFP fluorescence, uHTS | KKLEB NF-kB-GFP reporter, GFP fluorescence overnight | inhibition, % at 5 µM | 360,000 compounds, 0.86% hits | AID 588850, 2011;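 active = at least 50% inhibition at 5 µM, scaled per plate between neutral and stimulator controls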;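 note: PAF is a Pseudomonas aeruginosa culture filtrate used as stimulus; plate controls were PAF-stimulated DMSO wells for no effect and unstimulated DMSO wells for full effect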
TRPM1 prom inh – inhibitors of MITF-dependent TRPM1 promoter reporter, primary screen, cell-based, SK-MEL-5, single point, luciferase; SK-MEL-5 TRPM1 promoter luciferase, 24 h; inhibition, % at 12.5 µM; 330,000 compounds, 0.83% hits; AID 488899, 2010;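 active = mean inhibition across replicates of 60% or more, whatever share of single replicates reaches that level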
KKLEB tox – cytotoxicity in KKLEB CF airway cells, primary screen, cytotoxicity control for CF NF-kB inhibitor project, cell-based, uHTS, fluorescence assay plates; KKLEB CF airway cells viability, ATPlite luminescence, overnight; stronger effect = lower value; cells stimulated with P. aeruginosa culture filtrate; activity change (cytotoxicity), % at 5 µM; 360,000 compounds, 0.36% hits; AID 602141, 2011;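 active = corrected activity change at or below -50% at 5 µM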
HIF-2a inh – HIF-2a reporter inhibitors, primary screen, luminescence, 786-0 RCC cells. 786-0 RCC cells HIF-2a reporter, luciferase luminescence, overnight. inhibition, % at 18.8 µM. 360,000 compounds, 0.72% hits. AID 624352, 2012;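 active = inhibition of the luminescence signal of 40% or more relative to plate controls, in a single-dose primary screen at 18.75 µM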
ABHD5-PLIN5 inh – ABHD5-PLIN5 interaction inhibitors, primary screen, cell lysate, split luciferase complementation, luminescence; Split G. princeps luciferase complementation, 4 h; inhibition, % at 4 µM; 360,000 compounds, 0.78% hits; AID 602281, 2012;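 active = inhibition above the mean inhibition across every tested compound plus 3 SD, cut at about 22% in these data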;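 note: 0% = DMSO only wells and the 100% control is not disclosed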
Target sequence (Q00G26 whole entry, looked up): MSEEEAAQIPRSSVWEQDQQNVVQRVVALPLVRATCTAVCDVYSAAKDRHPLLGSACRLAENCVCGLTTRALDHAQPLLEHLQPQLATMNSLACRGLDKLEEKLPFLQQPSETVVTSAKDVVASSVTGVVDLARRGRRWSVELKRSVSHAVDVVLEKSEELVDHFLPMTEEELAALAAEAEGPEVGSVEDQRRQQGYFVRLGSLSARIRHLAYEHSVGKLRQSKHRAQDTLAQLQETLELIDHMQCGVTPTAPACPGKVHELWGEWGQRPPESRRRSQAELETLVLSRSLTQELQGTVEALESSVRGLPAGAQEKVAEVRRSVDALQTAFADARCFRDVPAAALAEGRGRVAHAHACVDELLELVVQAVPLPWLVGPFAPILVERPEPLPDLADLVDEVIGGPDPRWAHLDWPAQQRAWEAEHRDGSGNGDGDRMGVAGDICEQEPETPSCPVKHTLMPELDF
Target sequence (Q8WTS1 whole entry, looked up): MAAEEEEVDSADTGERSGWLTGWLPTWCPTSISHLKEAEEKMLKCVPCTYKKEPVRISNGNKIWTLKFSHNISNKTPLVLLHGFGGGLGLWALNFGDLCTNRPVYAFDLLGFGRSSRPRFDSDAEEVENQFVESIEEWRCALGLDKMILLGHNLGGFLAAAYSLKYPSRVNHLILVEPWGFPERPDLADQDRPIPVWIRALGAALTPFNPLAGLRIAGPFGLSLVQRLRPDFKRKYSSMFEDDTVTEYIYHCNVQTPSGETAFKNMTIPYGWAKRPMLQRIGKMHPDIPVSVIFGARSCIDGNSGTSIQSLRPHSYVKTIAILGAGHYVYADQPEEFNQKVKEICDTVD
* = called active by the depositor; ? = inconclusive; . = not tested or not shown. Rows were chosen to be rich in hits. Some 3% of all compounds tested hit in one or more screens of this group.

SMILES | Peg3 promoter | CF NFkB block | TRPM1 prom inh | KKLEB tox | HIF-2a inh | ABHD5-PLIN5 inh
CCn1c(CCl)nc2cc(S(=O)(=O)N3CCOCC3)ccc21 | 71* | 8 | . | 1 | 13 | -2
CCOC(=O)N1CCC(N2C(=O)c3ccccc3C2Nc2ccc3c(c2)OCCO3)CC1 (stereo unspecified) | 14 | 13 | 71* | 12 | 23 | 4
N=c1n(CCN2CCCCC2)c2ccccc2n1CC(O)c1cccc(Br)c1 (stereo unspecified) | 110* | 20 | 34 | -23 | -7 | 11
CC(NC(=O)/C=C/c1ccco1)c1nc2ccccc2n1Cc1c(Cl)cccc1Cl (stereo unspecified) | 12 | -3 | 8 | 4 | 10 | 11
Cc1cccc(-c2nc3c(c(SCC(=O)N4CCOCC4)n2)Cc2c(CO)cnc(C)c2O3)c1 | 68* | 12 | -5 | 15 | 15 | 2
O=C(N/C(=C/c1cccc([N+](=O)[O-])c1)C(=O)N1CCOCC1)c1ccccc1Br | -1 | 16 | 16 | -14 | 22 | 6
Cc1cc(Cl)n2c(nc3ccccc32)c1C#N | 103* | 64* | 81* | -31 | -24 | 5
CCOC(=O)c1sc(NC(=O)CCCCCN2C(=O)c3cccc4cccc(c34)C2=O)nc1C | 41 | 39 | 67* | -53* | 4 | 0
Nc1nc2ncccc2cc1C(=O)NC1CCCCC1 | . | . | . | . | 8 | -10
Cc1ccc(S(=O)(=O)c2c(C)nn(C(C)(C)C)c2OC(=O)c2ccc(Br)o2)cc1 | 70* | 13 | -7 | 2 | -4 | -1
Nc1nc2n[nH]nc2c(=O)[nH]1 | 13 | -10 | 65* | 8 | 5 | 5
CC(C)(C)OC(=O)NCc1ccc(NC(=O)c2nc[nH]c2C(=O)NCCNC(=O)c2[nH]cnc2C(=O)Nc2ccc(CNC(=O)OC(C)(C)C)cc2)cc1 | 84* | 72* | 2 | -32 | 7 | 1
CC(=O)OCC(=O)C1CCC2C3CCC4=CC(=O)C=CC4(C)C3CCC12C (stereo unspecified) | -2 | 8 | 6 | 13 | 14 | -5
Cc1cccc(NS(=O)(=O)c2ccc(C)c(C(=O)NNC(=O)c3csc(N4CCOCC4)n3)c2)c1 | 5 | -21 | 3 | 4 | 15 | -10
Cc1cnc(C(=O)Nc2c(-c3ccccc3)[nH][nH]c2=O)cn1 | . | . | . | . | 8 | -38
O=C1N=c2ccccc2=C1c1sc(=S)n(Cc2ccccc2Cl)c1O | 83* | -1 | 24 | 5 | 17 | 1
CCC(=O)N(c1nnc(SCC(=O)Nc2sccc2C(N)=O)s1)C1CC1 | 6 | -23 | . | -1 | -1 | 4
O=C(N/N=C/c1ccc([N+](=O)[O-])o1)c1cc2c(ccc3ccccc32)o1 | 54* | -18 | ? | -12 | -7 | 2
CC(O)(P(=O)(O)O)P(=O)(O)O | -1 | -15 | 4 | -19 | 4 | 12
CC1(C)O[C@@H]2C[C@H]3[C@@H]4CCC5=CC(=O)CC[C@]5(C)[C@@]4(F)[C@@H](O)C[C@]3(C)[C@]2(C(=O)CCl)O1 | 3 | 77* | -16 | -10 | 24 | -12
O=C(N/N=C/c1ccc([N+](=O)[O-])o1)c1cc2ccccc2o1 | 19 | -9 | 98* | 8 | 0 | 1
CCCC(=O)Nc1ccc(C(=O)/C=C/c2ccc(SC)cc2)cc1 | -29 | 2 | 8 | 7 | -101 | 20
O=C(NCCS(=O)(=O)NCc1ccccc1)c1ccc2c(c1)OCO2 | 5 | 21 | -7 | 5 | 7 | 0
COc1ccc(S(=O)(=O)Nc2cc(SCC(=O)O)c(O)c3ccccc23)cc1 | 10 | 78* | 68* | -21 | -2 | -8
CN(C)S(=O)(=O)N1CCC(Oc2ccc(C(=O)NC3Cc4ccccc4C3)cc2)CC1 | -120 | -16 | 4 | 2 | -129 | 5
